Experimental data from PubChem BioAssay (EPA / NIEHS).
The source made the active and inactive calls. The calls were made as follows: active = hit-call score of the fitted dose curve at least 0.9, where 1 is the maximum; inactive = score below 0.9.

Each compound was assayed on Monocyte Chemoattractant Protein-1 (MCP1), CCL2 (gene 6347) (assay: BSK_4H_MCP1: BioMAP Diversity Plus: 4H Assay for Monocyte Chemoattractant Protein-1 (MCP1) Biomarker Activity (AID 2283018)). Settings: primary human endothelial cells (HUVEC); actives raise or lower the signal.
Experimental: BSK_4H is a cell-based, multiplexed-readout assay that uses umbilical vein endothelium, a human vascular primary cell, with measurements taken at 24 hours after chemical dosing in a 96-well plate.BSK_4H_MCP1 is an assay component measured in the BSK_4H assay. It measures MCP-1 antibody related to regulation of gene expression using ELISA technology.Data from the assay component BSK_4H_MCP1 was analyzed into 1 assay endpoint. This assay endpoint, BSK_4H_MCP1, was analyzed with bidirectional fitting relative to DMSO as the negative control and baseline of activity. Using a type of binding reporter, gain or loss-of-signal activity can be used to understand changes in the signaling as they relate to the gene CCL2. Furthermore, this assay endpoint can be referred to as a primary readout, because this assay has produced multiple assay endpoints where this one serves a signaling function. To generalize the intended target to other relatable targets, this assay endpoint is annotated to the cytokine intended target family, where the subfamily is chemotactic factor.
The levels of cell surface (or secreted, indicated by the prefix "s") biomarker endpoints were measured by ELISA. Overt cytotoxicity to cells in confluent adherent cultures (all systems other than the BT system) was assessed by measuring total protein levels using sulforhodamine B (SRB) staining in parallel cultures at the time of biomarker measurements, indicated as SRB endpoints. For proliferation assays for adherent cell types, individual cell types are cultured at sub-confluence and relative cell numbers quantified by SRB staining at time points optimized for each system (48 h: 3C and CASM3C systems; 72 h: BT and HDF3CGF systems; 96 h: SAg system). SRB was performed by staining cells with 0.1% SRB after fixation with 10% TCA and reading wells at 560 nm.Viability and proliferation of PBMC (T cells) was quantified by Alamar Blue reduction for the SAg and BT systems. For PBMC viability (referred to as PBMC Cytotoxicity within the assay endpoint names), cells were plated (75,000/well in a 96-well plate) and then chemical samples added for 1 h before addition of activators, SEB and TSST-1 (20 ng/mL final concentration each). Cells were incubated for 90 h. Then, Alamar Blue (20 uL/well) (Invitrogen, Cat DAL1100) was added for 6 h, and the plates were read with a fluorescence microplate reader at 546/580 nm (excitation/emission). For PBMC proliferation, cells were plated and activated as above but incubated for only 16 h prior to addition of Alamar Blue. Plates were read after 6 h.
`CCCCCCCCCCCCN(C)C` was tested, and the outcome was “inactive”.
For `O=C(CCl)NCO`, the outcome was “inactive”.
`C=CC(Cl)CCl` (stereo not given) was tested, and the outcome was “inactive”.
With `CCOP(=S)(OCC)OP(=S)(OCC)OCC` the AC50 was 33.5 µM (active).
With `CCN(CC)C(=O)C(Cl)=C(C)OP(=O)(OC)OC` the outcome was “inactive”.
In the case of `CCCCOC(=O)COC(=O)c1ccccc1C(=O)OCCCC`, the outcome is reported as “inactive”.
For `COCC(=O)N(c1c(C)cccc1C)[C@H](C)C(=O)OC`, the outcome was “inactive”.
`CCOC(=O)CCN(SN(C)C(=O)Oc1cccc2c1OC(C)(C)C2)C(C)C` was tested, and the AC50 was 31.6 µM (active).
With `O=S(=O)(c1ccc(Cl)cc1)c1cc(Cl)c(Cl)cc1Cl` the outcome was “inactive”.
`C[C@]12CC[C@@H](O)C[C@@H]1CC[C@@H]1[C@@H]2CC[C@]2(C)C(=O)CC[C@@H]12` was tested, and the outcome was “inactive”.
`OC(Cc1ccccc1Cl)(Cn1cncn1)C1(Cl)CC1` (stereo not given) was tested, and the outcome was “inactive”.
`Cc1ccccc1OP(=O)(Oc1ccccc1)Oc1ccccc1` was tested, and the AC50 was 20 µM (active).
With `OCCCCO` the outcome was “inactive”.
`N#Cc1cccnc1` was tested, and the outcome was “inactive”.
For `N#CCCC(Br)(C#N)CBr` (stereo not given), the AC50 was 5.77 µM (active).
With `O=C(O)C1(c2ccc3c(c2)OC[C@H](Cc2ccc(-c4ccccc4)cc2)[C@H]3O)CCCC1` the AC50 was 20 µM (active).
`c1ccc2sc(SNC3CCCCC3)nc2c1` was tested, and the outcome was “inactive”.
`O=C(O)COc1cc(Cl)c(Cl)cc1Cl` was tested, and the outcome was “inactive”.
In the case of `Cc1cc(Cl)ccc1OC(C)C(=O)O` (stereo not given), the outcome is reported as “inactive”.
In the case of `Cc1ccc(OP(=O)(Oc2ccc(C)cc2C)Oc2ccc(C)cc2C)c(C)c1`, the AC50 is reported as 4.53 µM (active).
For `[Cl][Sn]([c]1ccccc1)([c]1ccccc1)[c]1ccccc1`, the AC50 was 0.066 µM (active).
With `Nc1ccc(N)cc1` the outcome was “inactive”.
`O=c1oc2ccccc2c(O)c1C(CC(O)c1ccc(-c2ccc(Br)cc2)cc1)c1ccccc1` (stereo not given) was tested, and the AC50 was 1.47 µM (active).
For `CC(C)N(C(=O)CCl)c1ccccc1`, the AC50 was 20 µM (active).
`O=C(N[C@H]1CN2CCC1CC2)c1ccc2c(c1)OCCO2` was tested, and the outcome was “inactive”.
For `O=S(=O)(C(Cl)(Cl)Cl)C(Cl)(Cl)Cl`, the AC50 was 1.16 µM (active).
For `Clc1cccc(Cl)c1Cl`, the outcome was “inactive”.
`O=[N+]([O-])c1cccc2ccccc12` was tested, and the outcome was “inactive”.
For `CC(C=O)Cc1ccc2c(c1)OCO2` (stereo not given), the outcome was “inactive”.
With `Clc1cccc(Cl)c1` the outcome was “inactive”.
`CC(C)(C)c1ccccc1O` was tested, and the outcome was “inactive”.
`O=[N+]([O-])c1ccc(Nc2ccccc2)cc1` was tested, and the AC50 was 20 µM (active).
For `OC(Cc1ccccc1Cl)(Cn1[nH]cnc1=S)C1(Cl)CC1` (stereo not given), the AC50 was 21.4 µM (active).
`Cc1ccccc1OP(=O)(Oc1ccccc1C)Oc1ccccc1C` was tested, and the AC50 was 6.27 µM (active).
With `CCOP(=S)(OCC)SCS(=O)(=O)C(C)(C)C` the outcome was “inactive”.
With `Oc1cccc(-c2ccccc2)c1` the AC50 was 20 µM (active).
`O=C1C=CC(=O)c2ccccc21` was tested, and the AC50 was 1.45 µM (active).
For `COc1ccccc1N`, the outcome was “inactive”.
With `CC(C)(COCC1CO1)COCC1CO1` (stereo not given) the outcome was “inactive”.
`Oc1ccc(Cc2ccc(O)cc2)cc1` was tested, and the outcome was “inactive”.
